{"source": "PubChem BioAssay (NCATS)", "note": "Several values for one entry are separate records, joined by “and”; a condition that tells them apart may be missing. Equal entries are not always repeated. Results filed as inconclusive are left out. Activity calls are given as the source filed them. Unless noted, the call rests on the fitted dose curve; in most records, active means well fitted inhibition curve with a large enough effect; inconclusive means small, poorly fitted or top-dose-only effect; inactive means flat fitted curve, though single readings scatter.", "data": [{"molecular_target": "Lysosomal alpha-glucosidase (Homo sapiens) (UniProt P10253)", "assay": "Confirmation of Inhibitors and Activators of Purified Human alpha-Glucosidase (AID 2115; active means well fitted curve in either direction with a large enough effect)", "conditions": "purified human GAA enzyme activity; series mostly up to 76.2 µM; activity change, negative = inhibition: at the top concentration", "outline": "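Fluorogenic 4-MU-substrate hydrolysis (400 uM substrate, 4 nM human enzyme) over 20 min at room temperature, pH 5.0 citrate buffer plus 0.005% Tween-20; NaOH/glycine stop, then ex 365/em 440 nm read. Titration up to 77 uM; Hill-equation AC50, normalized to no-enzyme and full-activity controls.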", "values": [{"smiles": "CC(=O)c1ccc(N2CCN(S(=O)(=O)c3ccc4c(c3)OCC(=O)N4)CC2)cc1", "activity change, negative = inhibition": "0.582% (inactive)"}, {"smiles": "CC(=O)c1ccc(N2CCN(S(=O)(=O)c3cc4c(cc3Cl)NC(=O)C4)CC2)cc1", "Potency": "1.63 µM (active) and 4.61 µM (active)"}, {"smiles": "CC(=O)c1ccc(N2CCN(S(=O)(=O)c3ccc4c(c3)CCC(=O)N4)CC2)cc1", "activity change, negative = inhibition": "-6.19% (inactive)"}, {"smiles": "CC(=O)c1ccc(N2CCN(S(=O)(=O)c3ccc4c(c3)CCCC(=O)N4)CC2)cc1", "activity change, negative = inhibition": "-3.1% (inactive)"}, {"smiles": "O=C1Cc2cc(S(=O)(=O)N3CCN(c4ccc([N+](=O)[O-])cc4)CC3)ccc2N1", "Potency": "3.66 µM (active)"}, {"smiles": "O=C1Cc2cc(S(=O)(=O)N3CCN(c4ccc(CO)cc4)CC3)ccc2N1", "Potency": "13 µM (active)"}, {"smiles": "CC(=O)c1ccc(N2CCN(C(=O)c3ccc4c(c3)CC(=O)N4)CC2)cc1", "activity change, negative = inhibition": "-3.41% (inactive)"}, {"smiles": "O=C1Cc2cc(S(=O)(=O)N3CCN(c4cccc(C(F)(F)F)c4)CC3)ccc2N1", "Potency": "14.9 µM (active)"}, {"smiles": "CC(=O)c1ccc(N2CCN(S(=O)(=O)c3ccc4c(c3)CC(C)N4C(C)=O)CC2)cc1", "note": "(configuration not stated)", "activity change, negative = inhibition": "-2.39% (inactive)"}, {"smiles": "O=Cc1ccc(N2CCN(S(=O)(=O)c3ccc4c(c3)CC(=O)N4)CC2)cc1", "Potency": "3.66 µM (active)"}, {"smiles": "CC(=O)N1CCN(S(=O)(=O)c2ccc3c(c2)CC(=O)N3)CC1", "Potency": "11.9 µM (active)"}, {"smiles": "CC(=O)c1ccc(N2CCN(S(=O)(=O)c3ccc4[nH]c(=O)[nH]c4c3)CC2)cc1", "activity change, negative = inhibition": "-12.1% (inactive)"}, {"smiles": "CC(=O)c1ccc(N2CCN(C(=O)c3ccc4c(c3)CCC(=O)N4)CC2)cc1", "activity change, negative = inhibition": "-2.3% (inactive)"}, {"smiles": "CC(=O)Nc1ccc(S(=O)(=O)N2CCN(c3ccc(C(C)=O)cc3)CC2)cc1", "activity change, negative = inhibition": "-7.6% (inactive)"}, {"smiles": "CC(=O)c1ccc(N2CCN(S(=O)(=O)c3ccc4[nH]c(=O)oc4c3)CC2)cc1", "activity change, negative = inhibition": "-9% (inactive)"}, {"smiles": "O=C1Cc2cc(S(=O)(=O)N3CCN(c4ccc(O)cc4)CC3)ccc2N1", "Potency": "1.88 µM (active)"}, {"smiles": "CC(=O)c1ccc(N2CCN(S(=O)(=O)c3ccc4c(c3)C(=O)OC4)CC2)cc1", "activity change, negative = inhibition": "-4.1% (inactive)"}, {"smiles": "CC(=O)c1ccc(N2CCN(S(=O)(=O)c3ccc4c(c3)CCCN4C(C)=O)CC2)cc1", "activity change, negative = inhibition": "-8.63% (inactive)"}, {"smiles": "COc1ccc(N2CCN(S(=O)(=O)c3ccc4c(c3)CC(=O)N4)CC2)cc1", "Potency": "23.7 µM (active)"}, {"smiles": "N#Cc1ccc(N2CCN(S(=O)(=O)c3ccc4c(c3)CC(=O)N4)CC2)cc1", "Potency": "2.91 µM (active)"}, {"smiles": "CC(=O)c1ccc(N2CCN(S(=O)(=O)c3ccc4c(c3)oc(=O)n4C)CC2)cc1", "activity change, negative = inhibition": "-0.854% (inactive)"}, {"smiles": "CC(=O)c1ccc(N2CCN(S(=O)(=O)c3ccc4c(c3)n(C)c(=O)n4C)CC2)cc1", "activity change, negative = inhibition": "-4.43% (inactive)"}, {"smiles": "CC(=O)c1ccc(N2CCN(S(=O)(=O)c3ccc(N4CCCC4=O)cc3)CC2)cc1", "activity change, negative = inhibition": "-3.95% (inactive)"}, {"smiles": "Cc1ccc(N2CCN(S(=O)(=O)c3ccc4c(c3)CC(=O)N4)CC2)cc1", "activity change, negative = inhibition": "-1.54% [at 144 µM] (inactive)"}]}, {"molecular_target": "Tyrosyl-DNA phosphodiesterase 1 (Homo sapiens) (UniProt Q9NUW8)", "sequence (Q9NUW8 whole entry, looked up)": "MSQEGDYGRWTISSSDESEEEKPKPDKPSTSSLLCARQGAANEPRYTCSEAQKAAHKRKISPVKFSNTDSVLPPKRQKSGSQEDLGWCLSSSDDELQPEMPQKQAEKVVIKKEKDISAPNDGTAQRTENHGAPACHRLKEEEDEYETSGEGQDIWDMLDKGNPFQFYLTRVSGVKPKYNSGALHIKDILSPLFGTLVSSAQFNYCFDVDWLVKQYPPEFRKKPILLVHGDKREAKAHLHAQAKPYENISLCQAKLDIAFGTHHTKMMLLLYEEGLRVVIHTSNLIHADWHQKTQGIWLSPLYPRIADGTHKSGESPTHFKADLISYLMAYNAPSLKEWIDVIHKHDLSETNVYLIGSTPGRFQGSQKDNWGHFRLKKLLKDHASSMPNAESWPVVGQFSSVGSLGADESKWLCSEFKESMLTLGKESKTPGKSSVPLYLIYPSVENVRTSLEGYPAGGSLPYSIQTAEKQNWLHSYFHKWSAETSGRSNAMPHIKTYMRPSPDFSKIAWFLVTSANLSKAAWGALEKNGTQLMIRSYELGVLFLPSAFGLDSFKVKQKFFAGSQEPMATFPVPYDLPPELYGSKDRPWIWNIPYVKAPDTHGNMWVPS", "assay": "Confirmation Assay for Inhibitors of Tyrosyl-DNA Phosphodiesterase (TDP1) (AID 489007); further: potency means the concentration at half of the fitted maximal effect; nearly all actives have a fitted effect of over 40% in size", "conditions": "recombinant human TDP1 enzymatic activity, dose-response", "outline": "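Loss of AlphaScreen signal reports Tdp1 cleavage of a dual-labelled DNA substrate. Conditions: 1 nM E. coli-derived enzyme, 15 nM substrate, 15 min compound preincubation, 5 min reaction, 10 min bead incubation, all at room temperature.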", "values": [{"smiles": "Cc1ccccc1NC(=O)CN1C(=O)N/C(=C\\c2cccn2-c2cccc(C(=O)O)c2)C1=O", "Potency": "1.78 µM (active)"}, {"smiles": "Fc1ccc(CSc2nc3ncc(Br)cc3[nH]2)cc1", "Potency": "56.2 µM (active)"}, {"smiles": "Cc1ccc(NC(=O)CN2C(=O)N/C(=C\\c3cccn3-c3cccc(C(=O)O)c3)C2=O)cc1", "Potency": "1.12 µM (active)"}]}, {"molecular_target": "Calcium and integrin-binding protein 1 (Homo sapiens) (UniProt Q99828)", "sequence (Q99828 whole entry, looked up)": "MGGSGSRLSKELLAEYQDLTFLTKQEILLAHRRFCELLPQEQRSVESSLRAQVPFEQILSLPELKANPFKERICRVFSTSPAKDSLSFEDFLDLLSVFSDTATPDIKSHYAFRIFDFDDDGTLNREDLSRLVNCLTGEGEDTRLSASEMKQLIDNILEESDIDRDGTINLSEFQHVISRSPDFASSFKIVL", "assay": "Primary qHTS for Identification of Calcium Integrin Binding Protein 1 (CIB1) Competitor (AID 1508620);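 further: GST tagged CIB1 binding a fluorescein labelled alphaIIb integrin peptide tracer; top concentration of the series differs between compounds; on the % scale 0 is the no-effect control and ±100 the full control effect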", "conditions": "CIB1-GST / FITC-alphaIIb peptide fluorescence polarization; series mostly up to 114 µM; activity change, negative = inhibition: at the top concentration", "outline": "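Fluorescence polarization competition: CIB1-GST (1 uM final) preincubated with compound 15 min at room temperature, then FITC-labeled alphaIIb peptide (100 nM final) added for another 15 min. Polarization read at Ex 480/Em 540.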", "values": [{"smiles": "CC(=O)c1ccc(N2CCN(S(=O)(=O)c3ccc4c(c3)OCC(=O)N4)CC2)cc1", "activity change, negative = inhibition": "2.82% (inactive)"}, {"smiles": "CC(=O)c1ccc(N2CCN(S(=O)(=O)c3cc4c(cc3Cl)NC(=O)C4)CC2)cc1", "activity change, negative = inhibition": "-22% (inactive)"}, {"smiles": "CC(=O)c1ccc(N2CCN(S(=O)(=O)c3ccc4c(c3)CCC(=O)N4)CC2)cc1", "activity change, negative = inhibition": "15% (inactive)"}, {"smiles": "CC(=O)c1ccc(N2CCN(S(=O)(=O)c3ccc4c(c3)CCCC(=O)N4)CC2)cc1", "activity change, negative = inhibition": "4.04% (inactive)"}, {"smiles": "O=C1Cc2cc(S(=O)(=O)N3CCN(c4ccc([N+](=O)[O-])cc4)CC3)ccc2N1", "activity change, negative = inhibition": "-2.78% (inactive)"}, {"smiles": "O=C1Cc2cc(S(=O)(=O)N3CCN(c4ccc(CO)cc4)CC3)ccc2N1", "activity change, negative = inhibition": "2.3% (inactive)"}, {"smiles": "CC(=O)c1ccc(N2CCN(C(=O)c3ccc4c(c3)CC(=O)N4)CC2)cc1", "activity change, negative = inhibition": "-3.07% (inactive)"}, {"smiles": "O=C1Cc2cc(S(=O)(=O)N3CCN(c4cccc(C(F)(F)F)c4)CC3)ccc2N1", "activity change, negative = inhibition": "-1.19% [at 228 µM] (inactive)"}, {"smiles": "CNc1oc(-c2cccs2)nc1C#N", "activity change, negative = inhibition": "3.66% (inactive)"}, {"smiles": "CC(=O)c1ccc(N2CCN(S(=O)(=O)c3ccc4c(c3)CC(C)N4C(C)=O)CC2)cc1", "note": "(configuration not stated)", "activity change, negative = inhibition": "6.13% (inactive)"}, {"smiles": "O=Cc1ccc(N2CCN(S(=O)(=O)c3ccc4c(c3)CC(=O)N4)CC2)cc1", "activity change, negative = inhibition": "4% (inactive)"}, {"smiles": "CC(=O)N1CCN(S(=O)(=O)c2ccc3c(c2)CC(=O)N3)CC1", "activity change, negative = inhibition": "-1.8% [at 228 µM] (inactive)"}, {"smiles": "CC(C)(C)n1nc(Cc2cccc3ccccc23)c2c(N)ncnc21", "activity change, negative = inhibition": "-1.19% (inactive)"}, {"smiles": "COc1ccc(-n2c(C)c(C(C)=O)c3cc(O)ccc32)cc1", "activity change, negative = inhibition": "-1.4% [at 228 µM] (inactive)"}, {"smiles": "CC(=O)c1ccc(N2CCN(S(=O)(=O)c3ccc4[nH]c(=O)[nH]c4c3)CC2)cc1", "activity change, negative = inhibition": "36% (inactive)"}, {"smiles": "CC(=O)Nc1sc2c(c1-c1ccc(N3CCN(C)CC3)cc1)CCNC2", "activity change, negative = inhibition": "1.29% (inactive)"}, {"smiles": "CC(=O)c1ccc(N2CCN(C(=O)c3ccc4c(c3)CCC(=O)N4)CC2)cc1", "activity change, negative = inhibition": "-3.27% (inactive)"}, {"smiles": "CC(=O)Nc1ccc(S(=O)(=O)N2CCN(c3ccc(C(C)=O)cc3)CC2)cc1", "activity change, negative = inhibition": "1.35% (inactive)"}, {"smiles": "Cc1nc(NCCO)c2nc(-c3ccccc3)n(CCCN(C)C)c2n1", "activity change, negative = inhibition": "-3.47% (inactive)"}, {"smiles": "Cc1ccccc1NC(=O)CN1C(=O)N/C(=C\\c2cccn2-c2cccc(C(=O)O)c2)C1=O", "Potency": "inactive"}, {"smiles": "CC(=O)c1ccc(N2CCN(S(=O)(=O)c3ccc4[nH]c(=O)oc4c3)CC2)cc1", "activity change, negative = inhibition": "7.81% (inactive)"}, {"smiles": "Fc1ccc(CSc2nc3ncc(Br)cc3[nH]2)cc1", "activity change, negative = inhibition": "2.18% (inactive)"}, {"smiles": "O=C1Cc2cc(S(=O)(=O)N3CCN(c4ccc(O)cc4)CC3)ccc2N1", "activity change, negative = inhibition": "-20.4% (inactive)"}, {"smiles": "Cc1ccc(NS(=O)(=O)c2cc3c(cc2Cl)CCC(=O)N3)cc1Cl", "Potency": "inactive"}, {"smiles": "[2H]C([2H])(Nc1nc(-c2ccccc2C([2H])(C([2H])([2H])[2H])C([2H])([2H])[2H])ncc1C)c1ccc(-n2ccnn2)cc1", "activity change, negative = inhibition": "-2.03% (inactive)"}, {"smiles": "Cc1noc(CN(C)c2ncnc3ccc(-c4ccc5c(c4)OCO5)cc23)n1", "activity change, negative = inhibition": "-2.18% (inactive)"}, {"smiles": "CC(=O)c1ccc(N2CCN(S(=O)(=O)c3ccc4c(c3)C(=O)OC4)CC2)cc1", "activity change, negative = inhibition": "5.49% (inactive)"}, {"smiles": "CC(=O)c1ccc(N2CCN(S(=O)(=O)c3ccc4c(c3)CCCN4C(C)=O)CC2)cc1", "activity change, negative = inhibition": "7.12% (inactive)"}, {"smiles": "COc1ccc(N2CCN(S(=O)(=O)c3ccc4c(c3)CC(=O)N4)CC2)cc1", "activity change, negative = inhibition": "3.12% [at 228 µM] (inactive)"}, {"smiles": "N#Cc1ccc(N2CCN(S(=O)(=O)c3ccc4c(c3)CC(=O)N4)CC2)cc1", "activity change, negative = inhibition": "-2.49% (inactive)"}, {"smiles": "CC(=O)c1ccc(N2CCN(S(=O)(=O)c3ccc4c(c3)oc(=O)n4C)CC2)cc1", "activity change, negative = inhibition": "5.68% (inactive)"}, {"smiles": "CC(=O)c1ccc(N2CCN(S(=O)(=O)c3ccc4c(c3)n(C)c(=O)n4C)CC2)cc1", "activity change, negative = inhibition": "17% (inactive)"}, {"smiles": "Cc1nc(N2CCOCC2)c2nc(-c3ccccc3)n(CC3CCN(C)CC3)c2n1", "activity change, negative = inhibition": "0.124% (inactive)"}, {"smiles": "CC(=O)c1ccc(N2CCN(S(=O)(=O)c3ccc(N4CCCC4=O)cc3)CC2)cc1", "activity change, negative = inhibition": "4.06% (inactive)"}, {"smiles": "Cc1ccc(NC(=O)CN2C(=O)N/C(=C\\c3cccn3-c3cccc(C(=O)O)c3)C2=O)cc1", "activity change, negative = inhibition": "3.06% (inactive)"}, {"smiles": "CN(C(=O)c1cn2c(-c3ccc(C(F)(F)F)cc3)cnc2cn1)c1ccc(C#N)cc1", "activity change, negative = inhibition": "1.82% (inactive)"}, {"smiles": "Cc1ccc(NS(=O)(=O)c2ccc3c(c2)CCC(=O)N3)cc1C", "activity change, negative = inhibition": "3.69% (inactive)"}, {"smiles": "Cc1ccc(N2CCN(S(=O)(=O)c3ccc4c(c3)CC(=O)N4)CC2)cc1", "activity change, negative = inhibition": "0.009% [at 228 µM] (inactive)"}, {"smiles": "Cc1ccc(NS(=O)(=O)c2cc3c(cc2N[C@H](C)CO)NC(=O)CC3)cc1C", "activity change, negative = inhibition": "-0.468% (inactive)"}, {"smiles": "COC(=N)c1nc2ccc3ncnc(Nc4ccc(F)cc4Br)c3c2s1", "activity change, negative = inhibition": "-3.97% (inactive)"}]}]}
